Assay outcomes from PubChem BioAssay.
Pf growth 48h = inhibits P. falciparum growth in the first generation, 48 h; P. falciparum luciferase growth in erythrocytes, 48 h; Potency, µM (titrated, usually from 28.7 µM), without a hit: top-dose activity change, negative = inhibition, usual class: inhibitors; 310,000 compounds, 5.9% hits; AID 504832; further: potency means the concentration at half of the fitted maximal effect
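Growth was read as firefly luciferase luminescence after a 48 h, 37 C, 5% CO2 exposure of compounds to reporter-bearing P. falciparum cultures (0.1% parasitemia, 2% hematocrit final) in Albumax-supplemented RPMI 1640.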
Sm TGR inh = blocks Schistosoma mansoni thioredoxin glutathione reductase | AID 485364 | Q962Y6 | purified TGR, DTNB reduction, TNB absorbance 405 nm | Potency, µM (doses to about 114 µM), without a hit: at the top dose activity change, negative = inhibition, actives largely listed as inhibitors | 360,000 compounds, 3% hits; further: potency means the concentration at half of the fitted maximal effect; nearly all actives have a fitted effect of over 60% in size
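TGR 20 nM + NADPH 100 uM (dispensed conc.), cpd preinc 15 min RT; start with NADPH (500 uM addition) then DTNB (15 mM addition). Kinetic TNB absorbance, 405 nm filter. Four-parameter Hill fit across titration.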
Pf growth 96h = P. falciparum growth inhibition at 96 hours; 320,000 compounds, 6.9% hits; Potency, µM (top dose mostly 28.7 µM), for inactives: top-dose activity change, negative = inhibition, most hits filed as inhibitors; P. falciparum luciferase reporter growth, 96 h; further: potency means the concentration at half of the fitted maximal effect
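Luminescence readout: decreased luciferase signal marks inhibited growth of reporter-expressing P. falciparum in infected red cells (2% hematocrit, 0.05% parasitemia final), exposed to compound two generations (96 h, 37 C, 5% CO2).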
Giardia FBPA inh = blocks Giardia fructose-bisphosphate aldolase activity; A8B2U2; purified Giardia FBPA; Potency, µM (doses to about 59.6 µM), for the others: at the top dose activity, negative = inhibition, hits mostly inhibitors; 290,000 compounds, 0.71% hits; further: potency means the concentration at half of the fitted maximal effect; nearly all actives have a fitted effect of over 55% in size
Target sequence (A8B2U2 whole entry, looked up): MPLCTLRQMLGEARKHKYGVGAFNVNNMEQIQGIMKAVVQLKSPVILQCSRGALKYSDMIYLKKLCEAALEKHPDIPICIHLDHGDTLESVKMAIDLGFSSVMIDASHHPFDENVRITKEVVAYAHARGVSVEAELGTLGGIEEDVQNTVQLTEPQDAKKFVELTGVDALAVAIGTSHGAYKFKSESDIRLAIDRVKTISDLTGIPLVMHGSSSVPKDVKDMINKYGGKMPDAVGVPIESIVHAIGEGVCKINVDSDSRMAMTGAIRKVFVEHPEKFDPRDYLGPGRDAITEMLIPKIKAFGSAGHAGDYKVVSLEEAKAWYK
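Giardia FBPA (40 nM reagent) was preincubated 10 min at RT with compound (up to 57.5 uM final), then substrate plus GAPDH/TPI/NAD/arsenate coupling system with diaphorase/resazurin was added; resorufin fluorescence (525/598 nm) was read after 20 min.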
HCMV inh = inhibitors of human cytomegalovirus; 410,000 compounds, 4.5% hits; AID 1259415; HFF cells, HCMV-luciferase reporter, 72 h; hits give low values; activity change, negative = inhibition, % at 57.5 µM; in the data active means activity change below about -60%; inconclusive means no clear call, values can overlap the other calls; inactive means above about -39%
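After 16 h attachment at 37C, HFF cells received test compound and HCMV-luciferase (1 PFU/cell); reporter luminescence read 72 h later, data normalized against buffer-only and known inhibitor Salinomycin.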
The depositor's hits bear a star; ? = inconclusive; . = no result shown; ! = not confirmed by another sample; [ ] = another dose, or the depositor's remark. Compounds with a hit are over-represented: about 14% of the library has one in this group of screens. Unless noted, the call rests on the fitted dose curve; in most records, active means well fitted curve in the direction sought with a large enough effect; inconclusive means small, poorly fitted or top-dose-only effect, or another doubt; inactive means no such curve, though single readings can be large; an effect the other way counts as inactive or inconclusive. On the % scale 0 is the no-effect control and ±100 the full control effect.

SMILES	Pf growth 48h	Sm TGR inh	Pf growth 96h	Giardia FBPA inh	HCMV inh
COc1ccc(N(C(C)=O)S(=O)(=O)c2cc(OC)ccc2OC)cc1	-21.8%	5.0%	8.28µM*	8.9%	-5.5
COc1ccc(NC(=O)CN(C2CCCCC2)S(C)(=O)=O)cc1Cl	.	-0.5%	32.3%	-0.5%	-72.7*
Cc1cccc(S(=O)(=O)NC(=O)C2(C)CCN2C(=O)Cc2ccc(C(C)(C)C)cc2)c1 (centres undefined)	.	.	.	.	18.1
CCOC(=O)C1=C(C)N=C2SC=C(C)N2C1c1ccc(OC)cc1 (centres undefined)	-60.1%	-4.8%[57.1 µM]	3.0%	-7.0%	0.9
Cc1cccc(C(C)C)c1NC(=O)c1cccnc1	14.5%	-10.0%	11.7µM*	4.8%	3.5
C[C@@H]1C(=O)NC2=Nc3cccc(Cl)c3CN21	7.6%	.	9.7%	-7.9%	.
CCn1cc(C(=O)N[C@H](C(=O)NCCO)C(C)C)c(=O)c2cc3c(cc21)OCO3	-7.1%	11.0%	-1.1%	2.4%	-1.5
CCOC(=O)CNC(=O)CSc1nc2sc(C)c(C)c2c(=O)n1C	17.3%	1.8%	?	7.1%	-19.6
CC(C)(C)OC(=O)N1CCc2nc3ccccc3c(N)c2C1=O	.	.	.	.	-10.2
CCCCCCCCCCCCCCCC(=O)OCC(COP(=O)(O)O)OC(=O)CCCCCCCCCCCCCCC (centres undefined)	.	.	.	2.0%	.
Cc1ccc(C)c(Cn2nnc3c(=O)[nH]c(C4CCN(S(=O)(=O)c5ccc(S(=O)(=O)N(C)C)cc5)CC4)nc32)c1	?	21.4%	-6.9%	8.7%	-33.1
Cc1ccc(C(=O)N2CCN(C3c4cccc5cccc(c45)C3NS(=O)(=O)c3ccccc3)CC2)cc1 (centres undefined)	2.08µM*	1.2%	?	.	-18.0
O=C(O)/C=C/c1cn(-c2ccccc2)nc1-c1cc2ccccc2o1	?	-29.0%	?	-3.2%	-17.2
CCCCCCCCCc1nc2sc3c(c2c(=O)n1NC(=O)c1ccc([N+](=O)[O-])cc1)CC(C)(C)OC3	3.1%	4.4%	296.4%	11.3%	-13.3
CCOC(=O)c1c(NC(=O)c2ccoc2C)sc(C(=O)N(C)C)c1C	.	-8.6%	10.4µM*	-9.3%	-37.3
CS(=O)(=O)N1CCC2(CCCN(C(=O)Nc3cccc(C#N)c3)C2)CC1	.	.	.	-10.4%	.
CCn1nc(NC(=O)c2ccncc2)c2cc3cccc(C)c3nc21	10.3%	2.5%	2.08µM*	4.6%	-23.0
Cc1cccc(C2c3[nH]c4ccccc4c3CCN2C(=O)c2noc3c2CCCC3)n1 (centres undefined)	?	-1.5%	13.1µM*	-5.4%	2.8
COc1ccc(C(=O)NC(C)CCc2ccccc2)cc1[N+](=O)[O-] (centres undefined)	-7.0%	12.9%	-6.4%	-1.8%	-5.9
Cc1ccc2nsnc2c1NC(=O)CCl	?	44.7µM*	?	0.9%	-24.0
Cc1c(C(=O)N/N=C/c2cccc(O)c2)nnn1-c1nonc1N	?	-21.5%	13.1µM*	-2.7%	?
NCC(O)(c1ccc(Cl)cc1)c1ccc(Cl)cc1	?	.	4.65µM*	0.2%	7.3
CCCC(=O)N1CCN(c2ccc(C(=O)c3ccc(OC)c(Br)c3)cc2F)CC1	-3.1%	0.3%	-15.6%	1.6%	.
O=C(c1nc2n(n1)C(c1ccc(Cl)cc1)C=C(c1ccccc1)N2)N1CCOCC1 (centres undefined)	4.15µM*	10µM*	4.2%	-7.9%	-2.9
CN(C)P(=O)(Nc1cccc2ccccc12)Nc1cccc2ccccc12	4.65µM*	-0.9%	?	.	91.8
SMILES	Pf growth 48h	Sm TGR inh	Pf growth 96h	Giardia FBPA inh	HCMV inh
CC(=O)c1c(C)n(-c2ccccc2)c2ccc(O)cc12	-3.4%	-1.1%	.	-3.6%	-63.8*
CCN(CC)c1ccc2cc(C(=O)NCc3ccc(F)cc3)c(=N)oc2c1	?	-16.8%	1.65µM*	.	-6.6
O=C(c1nc(-c2ccc(Cl)cc2)n2c1CCCCC2)N1CCN(c2ccccc2)CC1	.	2.6%	.	.	-6.7
Cc1nc2ccccc2nc1CN1CCN(Cc2ccc(F)c(F)c2)C(CCO)C1 (centres undefined)	?	14.1µM*	?	-4.6%	14.1
O=C(NC1CCCCC1)C(c1ccccc1)N(Cc1ccco1)C(=O)Cn1cnc2ccccc21 (centres undefined)	3.7µM*	-33.1%	81.3%	-2.6%	-39.5
O=C1C(Cl)=C(Nc2cccc(O)c2)C(=O)N1Cc1ccccc1	-23.6%	-1.1%	4.65µM*	-4.4%	-22.6
CCCCn1nnnc1C(c1cc2ccccc2o1)N1CCN(c2cc(C)nc3ccccc23)CC1 (centres undefined)	.	.	.	.	-103.1*
O=C(c1ccccc1)N1CCCOC1c1ccccc1 (centres undefined)	?	1.9%	1.9%	-4.2%	-2.5
Clc1cccc(-c2ccc(-c3nc4ccccn4c3NCc3ccccc3)cc2)c1	.	.	.	.	-80.3*
O=C(CSc1nccn1-c1cccc(Cl)c1)Nc1cccc2ccccc12	.	2.4%	.	.	-62.8*
Cc1ccc(S(=O)(=O)NCCC(=O)N2CCN(C/C=C/c3ccccc3)CC2)cc1	?	-10.5%	?	.	15.3
Cc1ccc(CN(Cc2ccco2)C(=O)COc2cc(C)c(Cl)c(C)c2)cc1	.	8.0%	.	.	2.0
COc1cccc(CN2CCN(S(=O)(=O)c3ccc(Br)cc3)CC2)c1	4.7%	1.4%	.	0.8%	-27.4
COCCn1c(=O)c(-c2cn(C)c3ccccc23)nc2cnc(OCc3ccccc3)nc21	.	.	.	-0.1%	.
CCN=C(NCC)SC1CC(=O)N(c2ccc(F)cc2)C1=O (centres undefined)	1.6%	14.8%	73.1%	5.9%	-20.3
O=C1[C@H](Cc2ccccc2)NCCCC[C@H](c2ccco2)N1Cc1ccccc1	.	.	.	.	-16.4
CCOc1ccccc1NC(=O)Nc1cccc(S(N)(=O)=O)c1	43.4%	-1.4%	20.7%	-8.4%	?
CN1CCCC2(CCN(S(=O)(=O)c3ccccc3)CC2)C1	.	.	.	0.0%	.
COC(=O)[C@H](COC(C)(C)C)NC(=O)O[C@@H]1C(=O)c2cc(Br)ccc2O[C@H]1c1cccc(OC)c1	.	.	.	0.5%	.
CCN1CCN(c2ncnc3c2cnn3-c2ccc(C)cc2)CC1	.	-3.7%	.	.	?
Cc1ccc(S(=O)(=O)N2CCC(C(=O)Nc3ccc(C)c(Cl)c3)CC2)cc1	.	-6.3%	.	.	19.9
CCc1ccc(NC(=O)Cn2c(=O)oc3cc(S(=O)(=O)N4CCCCCC4)ccc32)cc1	.	-3.4%	.	.	-36.7
N[C@@H](Cn1cc(I)c(=O)n(Cc2ccc(C(=O)O)cc2)c1=O)C(=O)O	.	.	.	-12.6%	.
CC(C)(C)c1ccc(S(=O)(=O)N2CCN(Cc3cc4c(cc3O)OCO4)CC2)cc1	-30.1%	2.82µM*	-28.8%	.	-22.7
